A number with no mark means an inactive call.

We go through eight molecules from PubChem BioAssay.

The test system of this experiment is XIP peptide (Xip251-270) binding. Briefly: XIP fragment 251-270 binding compounds – biochemical, small-molecule microarray, fluorescence 635/667 nm, 0.1 µg/mL protein, primary screen (AID 1182). Particulars: fluorescent protein binding, 635 nm, higher = more signal, called active from +8 up or from −8 down.
For the molecule `CCOC(=O)C[C@H]1[C@H](OC(=O)c2cc3ccccc3oc2=O)[C@@H](NC(=O)Cc2ccc(OC)cc2)c2cc(OCCCO)ccc2N1C(=O)Cc1ccc(OC)cc1`, the composite z-score was -0.0664.
On to `COCCCNC(=O)[C@@]1(Cc2ccccc2I)c2ccccc2C(=O)N(Cc2ccccc2C(F)(F)F)[C@H]1c1ccc(CO)cc1`, for which the composite z-score was 0.739.
On to `CC1C2C(CCCO)=CC(C3C(=O)N(C)C(=O)C23)N1Cc1cccc(OC(F)(F)F)c1` (stereo not drawn), for which the composite z-score was 1.17.
As to `CC(C)c1ccc(NN2C(C(O)C(C)c3ccccc3)C=CC3C(=O)N(c4ccccc4)C(=O)C32)cc1` (stereo not drawn), the composite z-score was 2.17.
Next, `CCOC(=O)C[C@H]1[C@H](OC(=O)c2ccccc2-c2ccccc2)[C@@H](NC(=O)CC(C)C)c2cc(OCCCO)ccc2N1C(=O)c1ccccc1`: 0.539.
`COC(=O)[C@@]1(Cc2ccc(F)cc2)[C@H]2c3cc(C(=O)N(C)C)n(Cc4ccsc4Br)c3C[C@H]2CN1C(=O)c1ccccc1`: the composite z-score is 1.29.
With `COCCCNC(=O)[C@@]1(Cc2ccccc2I)c2ccccc2C(=O)N(Cc2ccccc2OC)[C@H]1c1ccc(CO)cc1` the figure was 1.02.
In the case of `COc1ccc([Si](C)(C)[C@H]2[C@H](CC(=O)N3CCC[C@H]3CO)O[C@@]3(C(=O)N(C)c4c(Br)cc(C)cc43)[C@@H]2C)cc1`, the composite z-score is 1.14.
